# Imprint erasure: induces erasure of genomic imprints in mouse ES cells; mouse ES Peg3-LacZ reporter, beta-gal luminescence, 40 h; Potency, µM (highest dose often 60.7 µM), inactives show top-dose activity change, positive = activation, usual class: activators; 110,000 tested, 0.02% active; AID 1948
#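 Gelatin-coated wells received 300 freshly trypsinized female ES cells with a Peg3LacZ-Neo reporter on the maternal allele, then incubated 40 hours at 37C. BetaGlo was added for 5 minutes at room temperature before a single luminescence read.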
# p53ts 32C kill: cytotoxicity in p53ts cells at permissive temperature; H1299-p53A138V at 32C, ATP luminescence viability, 24 h; Potency, µM (top dose mostly 46.1 µM), inactives show top-dose activity change, negative = cytotoxicity, most hits filed as cytotoxic; 130,000 tested, 0.93% active; AID 924;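 also: 0% = DMSO and -100% = full killing by reference compound; nearly all actives have a fitted effect of over 55% in size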
#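 Cells: H1299 p53ts (A138V), 600/well, pre-incubated 16–30 h at 37C. Cpd up to 46 uM, 24 h, 32C. Readout: ATPlite luminescence, 20 min RT. Normalization: DMSO vs tamoxifen 100 uM. AC50 by Hill equation.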
# p53ts 39C kill: cytotoxicity in p53ts cells at nonpermissive temperature; H1299-p53A138V viability at 39C, ATP luminescence, 24 h; Potency, µM (titrated, usually from 46.1 µM), inactives show at the top dose activity change, negative = cell killing, most hits filed as cytotoxic; 130,000 tested, 1.5% active; AID 902; also: % is scaled to controls: 0 for no effect and ±100 for the full control effect; nearly all actives have a fitted effect of over 55% in size
# An asterisk follows results filed as active; ? = inconclusive; · = no result shown; [ ] = another dose, or the depositor's remark. Shown are actives, neighbours in structure and some others; about 1.8% of the full set was active somewhere. Calls follow the shape of the dose curve; as a rule, active = well fitted curve in the direction sought with a large enough effect; inconclusive = small, poorly fitted or top-dose-only effect, or another doubt; inactive = no such curve, though single readings can be large; an effect the other way counts as inactive or inconclusive. Potency is read from the fitted curve at half-maximal effect.
SMILES,Imprint erasure,p53ts 32C kill,p53ts 39C kill
Cc1ccc(-c2nnc(Nc3ccccc3)o2)cc1,-92%,3.2µM*,3.2µM*
O=C(NCc1ccc(F)cc1)c1ccc(CSCc2cccc(Cl)c2)o1,18%[10.9 µM],18%,?
CCSc1nnc(NC(=O)c2ccccn2)s1,-85%,10µM*,10µM*
CCOC(=O)N/N=C1/C[C@@H](O)[C@@H](O)[C@@H]2[C@@H]3C(=O)N([C@@H](C)c4ccccc4)C(=O)[C@H]3CC[C@H]12,·,-5%[9.22 µM],3%[9.22 µM]
Cn1c(/C(C#N)=C/c2ccc(C(F)(F)F)cc2)nc2ccccc21,-3%[10.9 µM],?,-12%
COc1ccc(CNC(=O)c2cc(-c3cccs3)nc3ccccc23)c(OC)c1,-14%[10.9 µM],2%,-11%
CC(C)Oc1ccccc1-c1nc(SCC(=O)c2ccc(F)cc2)n[nH]1,-8%[10.9 µM],10%,-16%
Cc1ccc(CSc2nc3ccncc3n2Cc2nc(-c3ccccc3C)oc2C)cc1,-9%[10.9 µM],13µM*,7.9µM*
CCN(CC)c1ccc2cc(-c3nc4ccccc4[nH]3)c(=O)oc2c1,-59%,0.32µM*,0.4µM*
CCOc1ccc(CNC(=O)CSc2nnc(C)c3c(C)n(-c4ccccc4)nc23)cc1,-8%[10.9 µM],2%,25µM*
OCc1cc(C(O)CNCCCCCCOCCCCc2ccccc2)ccc1O (stereo not drawn),-55%,?,13µM*
NC[C@@H]1O[C@H](c2ccccc2)Cc2c1ccc(O)c2O,-37%,?,?
COCc1cc(C)nc2sc(C(=O)Nc3nccs3)c(N)c12,-9%,-7%,-14%
O=C(Nc1cc2ccc(O)cc2oc1=O)c1ccc(F)cc1,-35%[10.9 µM],?,?
C/C(CCN1CCCCc2nc(C)c(C)cc21)=N\O[C@@H](C)c1cc(-c2c(C)cc(C)cc2C)no1,·,1%[9.22 µM],9%[9.22 µM]
CC(C)Oc1ccc(C(=O)Nc2nnc3n2CCS3)cc1,-69%[10.9 µM],?,13µM*
CCOCCc1nnc(NC(=O)C(=O)c2cc(C)n(-c3ccc(C)c(C)c3)c2C)s1,-7%[10.9 µM],7%,-14%
CC(C)NC(=O)C1CCC(Cn2c(=O)c3sccc3n(CC(=O)N3CCCC3)c2=O)CC1 (stereo not drawn),-5%[10.9 µM],2%,-11%
CN1/C(=C\C(=O)c2cccs2)Sc2ccccc21,-86%,10µM*,10µM*
CN(C)CCCN1c2ccccc2Sc2ccc3ccccc3c21,-17%[10.9 µM],-3%[9.22 µM],-1%[9.22 µM]
Cc1sc2nc3ccc(N4CCCC4)nn3c(=O)c2c1C,-14%,-29%,?
COc1ccc(-c2cc(=O)c3ccccc3s2)cc1,-69%,13µM*,25µM*
COc1cccc(-c2nc(N3CCNCC3)c3ccccc3n2)c1,-22%,-9%,?
COc1ccc2nc(NC(=O)c3cc(=O)c4ccccc4o3)sc2c1,-9%[10.9 µM],?,10µM*
Cc1cc(C)cc(OCCCn2c(CCNC(=O)C3CCCCC3)nc3ccccc32)c1,-15%[10.9 µM],-8%,?
SMILES,Imprint erasure,p53ts 32C kill,p53ts 39C kill
CC1=CC(=C2C(=O)c3ccccc3C2=O)C=C(C)N1Cc1ccco1,-29%,?,?
CCCCNC(=O)CSc1nnc(C)c2c(C)n(-c3ccccc3)nc12,11%[10.9 µM],7%,16µM*
CCc1ccc(OCC(=O)NCCN(C)C)c(Br)c1,-18%,-21%,-23%
CC(NC(=O)C(=O)Nc1c2c(nn1-c1ccccc1)CSC2)c1ccccc1 (stereo not drawn),-15%[10.9 µM],-5%,8%
Cc1cccc(NC(=O)c2cc3ccccc3o2)c1,-83%,13µM*,10µM*
Fc1ccc(-c2nc3n(n2)Cc2ccccc2-3)cc1,-94%,16µM*,?
Clc1ccc2c(c1)C1OCCC1C(c1ccco1)N2 (stereo not drawn),·,7.9µM*,10µM*
COC(=O)N/N=C\c1c(C)nn(-c2ccccc2)c1Cl,·,·,-17%
CC(=O)N1CCc2c(sc3c2c(=O)n(Cc2ccccc2)c(=O)n3CC(=O)Nc2ccc(C)c(F)c2)C1,-2%[10.9 µM],-1%,-5%
Cn1cc(-c2nc3cncnc3n(Cc3ccc(F)cc3)c2=O)c2ccccc21,-1%,2%,8%
c1ccc([C@H](c2cccc3c2ccc2ccccc23)[C@H](c2ccccc2)c2cccc3c2ccc2ccccc23)cc1,·,9%[9.22 µM],8%[9.22 µM]
FC(F)(F)c1cccc(Nc2c3c(nc4ccc(Cl)cc24)CCC3)c1,10%[10.9 µM],11µM*,13µM*
Cc1ccc(C(C)C)c(OCC(=O)Nc2ccc(Cl)cn2)c1,-19%,0%,-5%
COc1ccc(C2CC(=O)Nc3c2c(=O)[nH]c2nc4ccccc4n32)cc1 (stereo not drawn),11%[10.9 µM],-13%,7%
O=C(NCc1ccccc1Cl)c1cnc2sc(N3CCCCC3)nn2c1=O,-7%[10.9 µM],-8%,-10%
CCNc1c(C(=O)O)ccc2c1C(=O)c1ccccc1C2=O,·,·,-1%
CC(C)c1ccc(NC(=O)c2ccc3oc(=O)c(S(=O)(=O)c4ccc(F)cc4)cc3c2)cc1,?,10µM*,2.5µM*
CCc1ccc(NC(=O)C(=O)NCC(c2cccnc2)N2CCN(c3ccc(F)cc3)CC2)cc1 (stereo not drawn),-12%[10.9 µM],6%,-17%
CC[C@H](C)[C@@H]1O[C@]2(CC[C@@H]1C)C[C@H]1C[C@H](CC=C(C)[C@@H](O[C@@H]3C[C@H](OC)[C@H](O[C@@H]4C[C@H](OC)[C@H](O)[C@H](C)O4)[C@H](C)O3)[C@@H](C)C=CC=C3CO[C@@H]4[C@@H](O)C(C)=C[C@@H](C(=O)O1)[C@]34O)O2,-24%[16.8 µM],?,13µM*
Cc1onc(-c2ccccc2)c1C(=O)Nc1nc2c(s1)CCCC2,-12%,3%,22%
CCC(C)S(=O)(=O)c1oc(-c2cccs2)nc1S(=O)(=O)c1ccccc1 (stereo not drawn),-38%[10.9 µM],6.3µM*,1µM*
O=C(O)CC[C@@H](NC(=O)c1ccccc1C(=O)O)C(=O)O,·,-2%,19%
CN(C)C(=O)c1ccc(-c2ccc3ncnc(N4CCNCC4)c3c2)cc1,-25%,6%,-1%
COc1cccc(-c2nnc(NC(=O)c3ccc(S(=O)(=O)N4CC(C)OC(C)C4)cc3)o2)c1 (stereo not drawn),-43%,-10%,13µM*
COc1ccccc1NCc1nnc2n1CCCCC2,11%[10.9 µM],3%,32%
SMILES,Imprint erasure,p53ts 32C kill,p53ts 39C kill
CCOC(=O)COc1ccc(C(=O)c2ccccc2)c(O)c1,-4%,-2%,-8%
COc1cc(NC(=O)c2ccccc2)cc(OC)c1,-30%,-3%,-8%
COc1ccc(-c2cccc(NS(=O)(=O)c3cccs3)c2)nn1,-15%[10.9 µM],-5%,-11%
COc1ccccc1OC[C@H](O)CN1CCN(CC(=O)Nc2c(C)cccc2C)CC1,·,3%,11%
Cc1ccc(N2CC(c3nnc(NC(=O)c4ccco4)s3)CC2=O)cc1Cl (stereo not drawn),-8%[10.9 µM],0%,12%
CC(=O)N[C@@H](C=O)[C@@H](O)[C@H](O)[C@H](O)CO,20%,·,·
COCCCNc1ncnc2c1nnn2C,-4%[10.9 µM],-10%,14%
C/C(=N\NC(=O)c1ccncc1)c1ccc2ccccc2c1O,-37%[10.9 µM],?,2µM*
Cc1ccc(NC(=O)c2ccc(NC(=O)N3CCSc4ncccc43)cc2)c(C)c1,-11%[10.9 µM],-2%,-20%
COc1cccc(NC(=O)c2oc3ccccc3c2NC(=O)c2ccc3c(c2)OCO3)c1,-3%,10µM*,10µM*
CCN(CC)c1ccc(NC(=O)C(NS(=O)(=O)c2cccs2)C(C)C)c(C)c1 (stereo not drawn),-12%[10.9 µM],-8%,-4%
